Test results from PubChem BioAssay (NCATS).
Records with an inconclusive call do not appear. A number with no mark means an inactive call. Activity calls are given as the source filed them. Calls come from the whole dose curve.

Biological target: Nucleoprotein (Lymphocytic choriomeningitis virus (strain Armstrong)) (UniProt P09992)
Experiment: qHTS for Inhibitors of the Functional Ribonucleoprotein Complex (vRNP) of Lymphocytic Choriomeningitis Arenaviruses (LCMV): LCMV Primary Screen - GLuc reporter signal (AID 1347086); note: nearly all actives have a fitted effect of over 70% in size
Details: LCMV minigenome vRNP cell assay, Gaussia luciferase reporter; series mostly up to 57.5 µM; activity change, negative = inhibition: at the top concentration
% is set by controls: 0 for no effect and ±100 for the full control effect; potency is the fitted concentration of half-maximal effect.

Nucleoprotein (Lymphocytic choriomeningitis virus (strain Armstrong)), sequence (P09992 whole entry, looked up): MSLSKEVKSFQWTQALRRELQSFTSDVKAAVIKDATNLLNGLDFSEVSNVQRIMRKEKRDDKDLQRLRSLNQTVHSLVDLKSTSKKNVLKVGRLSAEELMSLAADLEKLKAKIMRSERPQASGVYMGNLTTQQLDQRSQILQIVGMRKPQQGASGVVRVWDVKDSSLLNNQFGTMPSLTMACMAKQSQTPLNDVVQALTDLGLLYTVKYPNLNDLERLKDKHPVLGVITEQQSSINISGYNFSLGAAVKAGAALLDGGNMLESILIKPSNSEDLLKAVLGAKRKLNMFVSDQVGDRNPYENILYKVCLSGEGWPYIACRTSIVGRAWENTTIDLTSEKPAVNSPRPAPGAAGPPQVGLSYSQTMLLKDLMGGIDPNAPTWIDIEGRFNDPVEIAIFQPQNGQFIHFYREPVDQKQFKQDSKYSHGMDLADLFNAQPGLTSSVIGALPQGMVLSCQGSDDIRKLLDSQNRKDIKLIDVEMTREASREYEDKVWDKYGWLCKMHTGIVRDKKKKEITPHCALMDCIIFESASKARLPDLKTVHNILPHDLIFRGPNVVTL

Structure (SMILES)	activity change, negative = inhibition	Potency
CC(C)c1onc(-c2c(Cl)cccc2Cl)c1COc1ccc(C=Cc2cccc(C(=O)O)c2)c(Cl)c1	7.61%	–
COc1ccc(C(=O)OC2CC3CCC(C2)[N+]3(C)[O-])cc1OC (stereo not given)	18.2%	–
C[C@@H]1C(=O)O[C@@H]2CC34[C@H]5C[C@@H](C(C)(C)C)C36[C@H](OC(=O)[C@@H]6O)OC4(C(=O)O5)[C@@]12O (stereo not given in full)	7.98%	–
C=C[C@@]1(C)CC(=O)[C@]2(O)[C@@]3(C)[C@@H](O)CCC(C)(C)[C@@H]3[C@H](OC(C)=O)[C@H](O)[C@@]2(C)O1	71.2%	–
NC[C@@H]1O[C@@H](O[C@H]2[C@@H](O)[C@H](O[C@@H]3[C@@H](O)[C@@H](N)C[C@H](N)[C@H]3O[C@H]3O[C@H](CN)[C@@H](O)[C@@H](O)[C@H]3N)O[C@H]2CO)[C@H](N)[C@@H](O)[C@@H]1O	-10.8%	–
CCC(CC)C(=O)O	13.1% [at 115 µM]	–
O=C(/C=C/c1ccc(O)cc1)OC[C@H]1O[C@@H](Oc2c(-c3ccc(O)cc3)oc3cc(O)cc(O)c3c2=O)[C@H](O)[C@@H](O)[C@@H]1O	26.2% [at 24.7 µM]	–
CC1=CC2OC3CC4OC(=O)C=CC=CC(C(C)O)OCC(O)C(C)CC(=O)OCC2(CC1O)C4(C)C31CO1 (stereo not given)	-65.9%	–
Cc1cc(Nc2nc(N[C@@H](C)c3ccc(F)cc3)c(C#N)cc2F)n[nH]1	-23.2%	–
COC(=O)c1ccc(OC)cc1	8.92% [at 115 µM]	–
O=C[C@H](O)[C@@H](O)[C@H](O[C@H]1O[C@H](CO)[C@@H](O[C@H]2O[C@H](CO)[C@@H](O)[C@H](O)[C@H]2O)[C@H](O)[C@H]1O)[C@H](O)CO	6.09%	–
C=C1C[C@@]23CC4C5[C@@]6(C)C[C@H](O)C[C@@]57C2[C@H](O)[C@@H]1[C@H](O)[C@H]3[C@H]7N4C6	0.981%	–
CCCCC/C=C\C/C=C\C[C@H](O)/C=C/C=C\CCCC(=O)O	11.5% [at 0.757 µM]	–
CCC(=O)NC[C@H](Cc1ccc(OCCc2nc(-c3ccccc3)oc2C)cc1)NC(C)=CC(=O)c1ccc(C(F)(F)F)cc1	-2%	–
CC1=C(O)C(=O)CO1	29.5% [at 115 µM]	–
COc1ccc(C[C@@H](C)[C@@H](C)Cc2ccc(OC)c(OC)c2)cc1OC	–	24.3 µM (active)
CCCCCCCCCCCCCC	15.7% [at 115 µM]	–
COC(=O)C1(Cc2ccc(O)c(CC3OC3(C)C)c2)OC(=O)C(O)=C1c1ccc(O)cc1 (stereo not given)	0.665%	–
C=C(C)[C@@H]1CCC2(C(=O)O)CC[C@]3(C)[C@H](CC[C@@H]4[C@@]5(C)CCC(=O)C(C)(C)[C@@H]5CC[C@]43C)[C@@H]12 (stereo not given in full)	0.573%	–
CC(O)CC(=O)O (stereo not given)	23%	–

Structure (SMILES)	activity change, negative = inhibition	Potency
Nc1nc(Cl)nc2c1ncn2[C@@H]1O[C@H](CO)C(O)[C@H]1O (stereo not given in full)	-75.7%	–
C=CC(C)(CCC=C(C)C)OC=O (stereo not given)	16.6% [at 115 µM]	–
CC(C)=CCC/C(C)=C/C(=O)O	25.9% [at 115 µM]	–
CC12CCC(C1)C(C)(C)C2O (stereo not given)	-113% [at 115 µM]	–
CC(=O)OC(C)c1ccccc1 (stereo not given)	-5.63% [at 115 µM]	–
COc1cc(C)cc(C(=O)O)c1C1=C(O)c2cccc(O)c2C(=O)C1=O	3.79%	–
COC1=CC(=O)CC(C)C12Oc1cc(OC)cc(OC)c1C2=O (stereo not given)	15.7%	–
NC1C(O)OC(CO)[C@@H](O)[C@@H]1O[C@H]1O[C@@H](C(=O)O)C(O)C(O)C1O (stereo not given in full)	25.8%	–
C[C@H]1[C@H](C)CC[C@]2(C(=O)O)CC[C@]3(C)C(=CC[C@@H]4[C@@]5(C)C[C@@H](O)[C@H](O)C(C)(C)[C@@H]5CC[C@]43C)[C@H]12	6.89%	–
COc1c2ccoc2c(OC[C@@H](OC(C)=O)C(C)(C)O)c2oc(=O)ccc12	7.8%	–
CCCCC[C@H](O)/C=C/[C@H]1OC(O)C[C@H](O)[C@@H]1C/C=C\CC(=O)O (stereo not given in full)	5.45% [at 0.757 µM]	–
CC1(C)CCC[C@]2(C)[C@H]3CCO[C@]3(C)CC[C@@H]12	26.3% [at 115 µM]	–
CC12C=CC(=O)C=C1CCC1C2C(=O)CC2(C)C(=O)CCC12 (stereo not given)	-17%	–
COc1ccc2c(c1)C(=O)CC(c1ccc(OC)c(OC)c1)O2 (stereo not given)	17.1%	–
O=C(NCCCCNCCCNC(=O)c1ccccc1)c1ccccc1	8.68%	–
CCCCN	-0.424%	–
COc1ccc(-c2coc3cc(O)ccc3c2=O)cc1OC	1.97%	–
CCC(=O)OCC(=O)[C@@]1(OC(=O)CC)[C@@H](C)C[C@@H]2[C@H]3CCC4=CC(=O)C=C[C@]4(C)[C@@]3(F)[C@@H](O)C[C@@]21C	6.66%	–
Nc1nc(Cl)nc2c1ncn2[C@@H]1O[C@H](CO)[C@@H](O)[C@H]1F	-36.6%	–
COc1cc(/C=C/c2ccccc2)cc(OC)c1	3.68%	–
